From PubChem BioAssay
Activity calls are given as the source filed them.

Assays:
[1] = optical density shifts of acrAB sulA E. coli – strain DRC41, OD650, 48 h, E. coli filamentation inducer project, primary screen (AID 1152); conditions: higher = more signal, called active from +8 up or from −8 down;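 further: E. coli MC1000 strain DRC41 lacking acrAB efflux pump and sulA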
[2] = probe aLefty1 binding on compound microarray – biochemical, small-molecule microarray, 635/667 nm fluorescence, primary screen (AID 1153); conditions: higher = more signal;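 further: score merges spot fluorescence with signal-to-noise ratio from the scanned slide images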
[3] = plasmodial surface anion channel blockers, osmotic lysis – cell-based, P. falciparum Indochina, OD700, 1 h, primary screen (AID 1154); conditions: P. falciparum Indochina infected RBC osmotic lysis, higher = more signal, called active from +8 up or from −8 down
[4] = plasmodial surface anion channel blockers, osmotic lysis – cell-based, P. falciparum Indochina, OD700, 2 h, primary screen (AID 1155);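 further: lysis reports solute entry through the parasite surface anion channel PSAC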; conditions: P. falciparum Indochina infected erythrocytes, higher = more signal, called active from +8 up or from −8 down
[5] = changes in parasitized red cell lysis, either direction – P. falciparum Indochina, OD700, 3 h, PSAC antagonist project, primary screen (AID 1156); conditions: P. falciparum-infected erythrocytes, osmotic lysis, higher = more signal, called active from +8 up or from −8 down
[6] = plasmodial surface anion channel blockers, osmotic lysis – cell-based, P. falciparum Indochina, OD700, 18 h, primary screen (AID 1157); conditions: P. falciparum Indochina infected erythrocytes, osmotic lysis OD700, 18 h; higher = more signal, called active from +8 up or from −8 down
[7] = S6 kinase pathway phospho-S6 level changes – cell-based, A549, cytoblot, luminescence, serum-stimulated, primary screen (AID 1158); conditions: 5 h, higher = more signal;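 further: serum-stimulated A549 lung adenocarcinoma cells; signal is phosphorylated S6 detected by cytoblot immunostaining with HRP secondary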
[8] = biological target: NADPH oxidase 2 (Homo sapiens) (UniProt P04839); assay: compounds shifting NOX2 Amplex Red fluorescence – cell-based, HEK293-NOX2, PMA-stimulated, NOX inhibitor project, primary screen (AID 1159); conditions: 45 min, higher = more signal, called active from +8 up or from −8 down; further: test concentration not given here
Chain of NADPH oxidase 2 (Homo sapiens) (P04839 whole entry, looked up): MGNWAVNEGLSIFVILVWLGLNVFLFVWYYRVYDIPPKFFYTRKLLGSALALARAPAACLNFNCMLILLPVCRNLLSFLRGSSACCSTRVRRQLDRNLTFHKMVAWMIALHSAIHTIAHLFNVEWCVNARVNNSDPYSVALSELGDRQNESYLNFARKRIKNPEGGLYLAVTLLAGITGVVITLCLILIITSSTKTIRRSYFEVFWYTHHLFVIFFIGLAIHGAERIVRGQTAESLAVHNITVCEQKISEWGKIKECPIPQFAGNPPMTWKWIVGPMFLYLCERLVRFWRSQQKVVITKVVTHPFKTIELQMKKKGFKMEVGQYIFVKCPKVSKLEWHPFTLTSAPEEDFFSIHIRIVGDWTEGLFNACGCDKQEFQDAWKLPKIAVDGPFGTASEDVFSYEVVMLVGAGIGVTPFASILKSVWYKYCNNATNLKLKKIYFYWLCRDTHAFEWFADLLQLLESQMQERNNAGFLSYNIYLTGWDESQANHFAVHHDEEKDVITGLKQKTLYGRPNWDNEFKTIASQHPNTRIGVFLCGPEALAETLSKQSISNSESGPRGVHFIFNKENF

[9] = biological target: NADPH oxidase 4 (Homo sapiens) (UniProt Q9NPH5); assay: compounds shifting NOX4 Amplex Red fluorescence – cell-based, HEK293-NOX4, tetracycline-induced, NOX inhibitor project, primary screen (AID 1160); conditions: HEK293-NOX4, Amplex Red H2O2 fluorescence, 45 min; higher = more signal, called active from +8 up or from −8 down
Chain of NADPH oxidase 4 (Homo sapiens) (Q9NPH5 whole entry, looked up): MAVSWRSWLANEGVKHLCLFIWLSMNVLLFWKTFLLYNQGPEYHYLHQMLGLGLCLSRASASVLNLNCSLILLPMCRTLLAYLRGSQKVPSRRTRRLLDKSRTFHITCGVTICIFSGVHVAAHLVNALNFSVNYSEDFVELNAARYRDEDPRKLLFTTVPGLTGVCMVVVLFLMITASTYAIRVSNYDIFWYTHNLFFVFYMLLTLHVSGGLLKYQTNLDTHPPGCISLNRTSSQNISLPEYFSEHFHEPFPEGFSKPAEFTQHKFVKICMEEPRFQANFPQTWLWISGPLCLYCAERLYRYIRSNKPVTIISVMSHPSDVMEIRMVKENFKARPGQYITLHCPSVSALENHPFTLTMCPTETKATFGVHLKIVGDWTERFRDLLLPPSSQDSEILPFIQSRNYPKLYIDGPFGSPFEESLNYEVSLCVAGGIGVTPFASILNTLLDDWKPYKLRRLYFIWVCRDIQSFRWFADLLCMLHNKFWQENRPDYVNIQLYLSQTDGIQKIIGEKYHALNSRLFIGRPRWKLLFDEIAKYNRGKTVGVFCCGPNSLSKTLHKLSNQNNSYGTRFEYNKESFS

[10] = biological target: NADPH oxidase 5 (Homo sapiens) (UniProt Q96PH1); assay: compounds shifting NOX5 Amplex Red fluorescence – cell-based, HEK293-NOX5, NOX inhibitor project, primary screen (AID 1161); conditions: HEK293-NOX5, ionomycin, 45 min, higher = more signal
Chain of NADPH oxidase 5 (Homo sapiens) (Q96PH1 whole entry, looked up): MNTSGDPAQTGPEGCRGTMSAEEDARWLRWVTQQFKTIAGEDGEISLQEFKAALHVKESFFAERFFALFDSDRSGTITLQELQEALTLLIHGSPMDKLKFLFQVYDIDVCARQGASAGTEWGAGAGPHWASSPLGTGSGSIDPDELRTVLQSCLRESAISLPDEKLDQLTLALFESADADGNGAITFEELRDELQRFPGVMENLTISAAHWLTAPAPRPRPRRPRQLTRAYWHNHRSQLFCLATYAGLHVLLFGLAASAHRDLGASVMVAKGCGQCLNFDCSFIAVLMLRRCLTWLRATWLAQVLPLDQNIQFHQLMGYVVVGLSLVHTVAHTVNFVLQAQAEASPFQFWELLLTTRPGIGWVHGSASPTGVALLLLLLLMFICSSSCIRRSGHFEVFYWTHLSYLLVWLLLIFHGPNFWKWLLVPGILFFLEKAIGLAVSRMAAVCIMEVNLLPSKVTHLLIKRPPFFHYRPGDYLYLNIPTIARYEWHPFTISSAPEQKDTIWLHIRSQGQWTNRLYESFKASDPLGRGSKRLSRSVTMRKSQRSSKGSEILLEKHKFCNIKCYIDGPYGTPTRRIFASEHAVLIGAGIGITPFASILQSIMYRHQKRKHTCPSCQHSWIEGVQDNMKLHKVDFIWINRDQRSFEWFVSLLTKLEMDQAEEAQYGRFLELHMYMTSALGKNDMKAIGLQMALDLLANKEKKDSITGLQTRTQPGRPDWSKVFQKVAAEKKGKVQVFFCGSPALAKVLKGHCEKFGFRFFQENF

[11] = compound effects on lung adenocarcinoma cell viability – A549, calcein-AM fluorescence, 48 h, basal, profiling panel (AID 1162); conditions: higher = more signal; further: test concentration not given here
[12] = compound effects on differentiated 3T3-L1 adipocyte viability – cell-based, 3T3-L1 adipocytes, calcein-AM fluorescence, 48 h, basal, profiling panel (AID 1163); conditions: 3T3-L1 adipocytes viability, higher = more signal; further: test concentration not given here
[13] = compound effects on hepatocellular carcinoma cell viability – HepG2, calcein-AM fluorescence, 48 h, basal, profiling panel (AID 1164); conditions: higher = more signal; further: test concentration not given here
[14] = compound effects on multiple myeloma cell viability – MM1S, calcein-AM fluorescence, 48 h, basal, profiling panel (AID 1165); conditions: higher = more signal; further: test concentration not given here
[15] = calcein-AM signal in unstimulated myeloma cells – cell-based, calcein-AM fluorescence, 48 h, PK04 Diversity Set, profiling panel (AID 1166); conditions: RPMI8226 myeloma viability, higher = more signal;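 further: cells grown under basal conditions without added stimulus; test concentration not given here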
[16] = JC-1 mitochondrial signal, unstimulated HepG2 cells – cell-based, JC-1 fluorescence, 24 h, 100 nL compound, profiling panel (AID 1167); conditions: HepG2 mitochondrial potential, higher = more signal; further: test concentration not given here
[17] = JC-1 mitochondrial signal, unstimulated adipocytes – cell-based, JC-1 fluorescence, 3T3-L1 adipocytes, 24 h, 100 nL compound, profiling panel (AID 1168); conditions: JC-1 mitochondrial fluorescence, higher = more signal, called active from +8 up or from −8 down; further: test concentration not given here
[18] = JC-1 mitochondrial signal, unstimulated myeloma cells – cell-based, JC-1 fluorescence, RPMI8226, 24 h, 100 nL compound, profiling panel (AID 1169); conditions: JC-1 mitochondrial potential fluorescence, higher = more signal; further: test concentration not given here
[19] = JC-1 mitochondrial signal, unstimulated MM1S myeloma – cell-based, JC-1 fluorescence, 24 h, 100 nL compound, profiling panel (AID 1170); conditions: MM1S mitochondrial potential, higher = more signal; further: test concentration not given here
[20] = resazurin metabolic signal in A549 cells – cell-based, resazurin fluorescence, 24 h, PK04 Diversity Set, profiling panel (AID 1171); conditions: A549 viability, higher = more signal, called active from +8 up or from −8 down; further: test concentration not given here

| Structure (SMILES) | z-score [1] | composite z-score [2] | z-score [3] | z-score [4] | z-score [5] | z-score [6] | z-score [7] | z-score [8] | z-score [9] | z-score [10] | z-score [11] | z-score [12] | z-score [13] | z-score [14] | z-score [15] | z-score [16] | z-score [17] | z-score [18] | z-score [19] | z-score [20] |
| --- | --- | --- | --- | --- | --- | --- | --- | --- | --- | --- | --- | --- | --- | --- | --- | --- | --- | --- | --- | --- |
| CN(C)CCCCCCNC(=O)[C@@H]1C[C@@H]2C(=O)N[C@@H](CCCC[N+](C)(C)C)C(=O)N2[C@@H]1c1ccc(O)cc1 | -0.3 (inactive) | -0.612 | 1.59 (inactive) | -0.375 (inactive) | -0.604 (inactive) | 0.0077 (inactive) | -0.607 | -1.47 (inactive) | -0.773 (inactive) | -1.4 | -0.974 | 0.334 | -0.646 | -1.51 | 0.131 | -0.108 | -0.302 (inactive) | 0.185 | -0.313 | -0.994 (inactive) |
| COC(=O)[C@@]1(Cc2ccc(OC)cc2)[C@H]2c3cc(C(=O)N4CCCC4)n(CCc4ccc(O)c(O)c4)c3C[C@H]2CN1C(=O)c1ccccc1 | -1.84 (inactive) | 0.378 | 5.39 (inactive) | 0.451 (inactive) | 2.1 (inactive) | 0.912 (inactive) | 0.198 | -3.75 (inactive) | -8.38 (active) | -7.92 | -0.393 | 0.609 | -0.0727 | -3.36 | -2.19 | 0.923 | -1.13 (inactive) | -0.445 | -1.13 | -0.0046 (inactive) |
| O=C(CS)NCCCCCNC(=O)[C@@H]1C[C@@H]2C(=O)NCC(=O)N2[C@@H]1c1cccc(OCCO)c1 | 3.02 (inactive) | 0.269 | 2.11 (inactive) | 0.151 (inactive) | -1.32 (inactive) | -1.85 (inactive) | 1.86 | 1.52 (inactive) | 1.06 (inactive) | 1.49 | 0.686 | 0.45 | 0.938 | 0.231 | 0.842 | 1.85 | -0.102 (inactive) | -0.738 | -0.249 | -0.696 (inactive) |
| CO[C@H]1O[C@H](CO)[C@@H](OC(=O)Nc2ccc(Br)cc2)[C@@H]2OC(=O)[C@H](Cc3cccc(Br)c3)C/C=C/C[C@@H](Cc3cccc(Br)c3)C(=O)O[C@@H]12 | 1.7 (inactive) | -0.007 | 2.13 (inactive) | 0.623 (inactive) | -0.147 (inactive) | 0.951 (inactive) | 0.0914 | -1.42 (inactive) | -0.686 (inactive) | 0.0667 | 0.193 | 0.461 | 0.31 | -1.37 | -0.228 | -0.741 | 1.78 (inactive) | -0.209 | -0.456 | -2.1 (inactive) |
| [N-]=[N+]=Nc1ccccc1C[C@@]1(C(=O)N2CCCCC2)N=C(c2ccc(OCCCO)cc2)O[C@@H]1c1ccccc1N=[N+]=[N-] | 0.0693 (inactive) | 0.926 | 31.8 (active) | 29.5 (active) | 2.52 (inactive) | 3.95 (inactive) | 0.0562 | 0.0863 (inactive) | -0.141 (inactive) | -0.801 | -0.911 | 0.0245 | -1.7 | -3.47 | -4.35 | -1.21 | -0.923 (inactive) | -1.3 | -2.21 | -0.797 (inactive) |
| CCCCN1CC=CC23O[C@@H]4C=CCOC(=O)[C@@H]4[C@H]2C(=O)N(CCCCCCO)[C@@H]3C1=O (stereo not given in full) | -0.413 (inactive) | -0.195 | 2.08 (inactive) | 0.393 (inactive) | 1.09 (inactive) | 0.405 (inactive) | 0.133 | 1.09 (inactive) | -0.282 (inactive) | 1.63 | 0.327 | -1.36 | 0.215 | 0.546 | 0.569 | -0.71 | -0.228 (inactive) | 0.76 | -0.12 | -0.499 (inactive) |
| CCN(CC)c1ccc(N2CC=CC34O[C@@H]5C=CCOC(=O)[C@@H]5[C@H]3C(=O)N(CCCCCCO)[C@@H]4C2=O)cc1 (stereo not given in full) | 2.74 (inactive) | 0.176 | 2.21 (inactive) | 0.184 (inactive) | 0.404 (inactive) | -0.313 (inactive) | 0.411 | -0.262 (inactive) | 0.301 (inactive) | 1.17 | -0.705 | 0.839 | -0.0976 | 1.4 | 0.922 | 0.554 | 1.21 (inactive) | 0.267 | -0.72 | 1.37 (inactive) |
| COc1cc(CO)cc(I)c1O[C@H]1C=C(C(=O)NCCO)C[C@@H](N(C(=O)c2cc3ccccc3oc2=O)C2CCCCCC2)[C@@H]1O | 1.07 (inactive) | -0.0646 | 4.63 (inactive) | -0.78 (inactive) | 1.19 (inactive) | -1.9 (inactive) | 1.95 | 0.202 (inactive) | 0.881 (inactive) | 1.2 | 0.062 | 1.54 | 1.11 | 0.443 | -0.704 | -1.63 | -1.51 (inactive) | -0.27 | -1.21 | 0.0258 (inactive) |
| O=C(NCCN1CCOCC1)[C@@H]1c2ccccc2C(=O)N(Cc2cc(C(F)(F)F)cc(C(F)(F)F)c2)[C@H]1c1ccc(CO)cc1 | -0.0112 (inactive) | 0.0479 | 2.81 (inactive) | 1.44 (inactive) | 0.591 (inactive) | 0.526 (inactive) | -0.474 | -0.0635 (inactive) | 0.271 (inactive) | 2.36 | 1.79 | -0.587 | 1.82 | 0.266 | -0.0119 | 2.85 | 0.252 (inactive) | -0.021 | -0.227 | 0.0288 (inactive) |
